Many of the other results were omitted from the sample, so hits are more common in it than they were.
TDP-43 tox inh: TDP-43 toxicity inhibition in yeast | AID 1347073 | yeast TDP-43 toxicity rescue, BacTiter-Glo growth, 24 h | Potency, µM (highest dose often 46.1 µM), most hits filed as activators | hit rate 0.45% among 45,000; active = well fitted activation curve with a large enough effect; also: nearly all actives have a fitted effect of over 55% in size
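TDP-43-expressing yeast, pregrown in raffinose, seeded at OD600 0.02 in galactose medium with compound for 24 hr at 30 deg C. Growth read by BacTiter-Glo luminescence, so rescue of toxicity appears as activation.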
Numbers stand for hits; n = inactive.

SMILES	TDP-43 tox inh
COc1ccc(C(=O)NC(=S)N2CCCCC2)cc1[N+](=O)[O-]	n
Cn1c(CCC(=O)OCC(=O)NCC(F)(F)F)nc(=O)c2ccccc21	n
Cc1ccc(-c2csc(C(C)(O)c3cccc(F)c3)n2)cc1C (centres undefined)	n
CN(CC1COc2ccccc2O1)C(=O)CSc1nncs1 (centres undefined)	n
CC(C)C(=O)Nc1nc2ccc(S(C)(=O)=O)cc2s1	n
CCOc1ccccc1NC(=O)CSC1=NN2CCCC(=O)N=C2S1	n
CCC(C)c1ccc(O)c(NC(=S)NC(=O)c2cccnc2)c1 (centres undefined)	10µM
COc1ccc(C(=O)NNC(=O)c2ccccc2[N+](=O)[O-])cc1	n
Cc1ccc(NC(=O)CN2C(=O)C(c3ccccc3)=NC23CCCCC3)cc1C	n
CC(=O)c1ccc(NC(=O)CSc2nnc(-c3ccco3)o2)cc1	n
O=S(=O)(NCc1ccco1)c1ccc2ccccc2c1	11.2µM
O=C(O)CCCCNS(=O)(=O)/C=C/c1ccccc1	n
CC(=O)NCCNc1nc2cc(-c3cccc(C(F)(F)F)c3)sc2c(=O)n1C	n
O=c1[nH]cnc2scc(-c3ccc(Br)cc3)c12	n
CCOC(=O)c1oc2c(c1C)-c1nn(Cc3cccc(Cl)c3)cc1CC2	n
CCCS(=O)(=O)NC(=O)C1(C)CCN(C(=O)c2ccc(C(=O)OC)cc2)C1 (centres undefined)	n
Cc1ccc(Nc2c3c(nc4nncn24)CCC3)cc1	12.6µM
CCCSc1ncc(Cl)c(C(=O)Nc2ccc(S(=O)(=O)N3CCCCC3C)cc2)n1 (centres undefined)	n
O=C(COC(=O)c1ccc(Br)cc1)NCC1CCCO1 (centres undefined)	n
O=C(Nc1ccc(S(=O)(=O)N2CCCCC2)cc1)C1CCCN(C(=O)c2ccc(Cl)cc2)C1 (centres undefined)	n
O=C(N/N=C/C(Br)=C\c1ccccc1)c1ccco1	10µM
O=C(Nc1cccc(S(=O)(=O)N2CCCC2)c1)[C@@H]1O[C@H](CO)[C@@H](O)[C@H]1O	n
C[n+]1cccc2c(Br)ccc([O-])c21	n
O=C(NC(=S)Nc1cccc2cnccc12)c1ccccc1	n
Cc1ccc(-n2c(C)cc(/C=N/NC(N)=S)c2C)cc1	14µM
SMILES	TDP-43 tox inh
O=C(CSc1nc2cc(Cl)ccc2s1)NCc1ccc2c(c1)OCO2	n
C#CCOc1nc(Nc2cccc([N+](=O)[O-])c2)nc(OCC#C)n1	n
COc1ccc2c(c1)-c1nc(NC(=O)c3cc(Cl)ccc3OC)sc1CC2	n
Cc1ccc(Cl)cc1-c1cc(C(=O)NCc2cc(C(F)(F)F)cc(C(F)(F)F)c2)[nH]n1	n
CCN(CC)C(=O)c1cccc(-c2csc(C(O)c3ccc(F)c(OC)c3)n2)c1 (centres undefined)	n
CNc1cncc(-c2ccccc2NC(C)=O)n1	n
CC1CN(CC(=O)Nc2nc(-c3ccc(Cl)cc3)cs2)CC(C)O1 (centres undefined)	n
COc1ccc(F)cc1-c1cc(C(=O)N2CCc3ccccc3C2)[nH]n1	n
COc1ccc(N(CCCN2C(=O)c3cccc4cccc(c34)C2=O)C(=O)c2cccc(OC)c2)cc1	n
O=C(O)CN1C(=O)/C(=C\c2cccc(OCc3ccc(Cl)cc3Cl)c2)SC1=S	n
O=C(COC(=O)CNC(=O)c1ccccc1)NC1CCCCC1	n
C=CCn1c(-c2cc(-c3ccc(C)cc3)nc3ccccc23)n[nH]c1=S	14.1µM
CN1CCN(/C=C2\SC(=S)NC2=O)CC1	n
O=C1NC(=S)S/C1=C\c1cc2ccccc2nc1N1CCCCC1	6.3µM
CC(=O)Nc1ccc(NC(=O)COC(=O)c2ccc([N+](=O)[O-])o2)cc1	n
Cc1cc(Cl)ccc1NC(=O)CSc1nc2c(c(=O)[nH]1)CCC2	n
CC1CCCC(NC(=O)COC(=O)c2ccc([N+](=O)[O-])o2)C1C (centres undefined)	12.6µM
COc1ccc(NC(=O)Nc2ccccc2F)cc1Cl	n
COc1cc(OC)cc(C(=O)N[C@H](C(=O)Nc2nc(-c3ccc(F)c(F)c3)cs2)C(C)C)c1	n
O=C(NCC1CCOCC1)c1cccc2c(-c3cccnc3)coc12	n
COc1cccc(-c2ccc3c(c2)N(Cc2ccc(F)cc2)C(=O)C(C)S3)c1 (centres undefined)	n
Cc1ccc(NC(=O)[C@@H]2CCCN2S(=O)(=O)c2ccccc2F)cc1	n
CCOC(=O)c1oc2c(c1C)-c1nn(Cc3ccccc3Cl)cc1CC2	n
Cn1nnnc1N=N/C(=N/Nc1ccccc1)c1ccccc1	6.31µM
COc1ccccc1N1CCN(c2c3c(nc4nncn24)CCC3)CC1	n
SMILES	TDP-43 tox inh
NS(=O)(=O)c1ccc(NC(=O)COC(=O)C2CC(=O)N(Cc3ccccc3)C2)cc1 (centres undefined)	n
COc1nc(Nc2cccc([N+](=O)[O-])c2)nc(OC)n1	n
Cn1cc(-c2cc3n(n2)CCC(=O)N3CC(=O)O)c2ccccc21	n
CNc1cncc(-c2ccccc2CO)n1	n
COc1ccc(/C=N/N=C2\SC(CC(=O)O)C(=O)N2c2ccccc2)cc1 (centres undefined)	n
Cc1ccc2c(COC(=O)c3ccccc3Cl)cc(=O)oc2c1	n
O/N=C/c1ccccc1Oc1ccc(Cl)cc1	17.8µM
Cc1cc(NC(=O)CSc2nc3ccccc3cc2C#N)no1	n
Cc1cccc(N2CCN(C(=O)c3ccc4[nH]c(C)c(C)c4c3)CC2)c1C	n
CC(=O)c1cc(C#N)c(N(C)Cc2ccccc2)nc1C	n
Cc1ccc([N+](=O)[O-])cc1NC(=S)NC(=O)c1cccnc1	n
C/C(=C\C(=S)Nc1ccccc1)Nc1ccc2ccccc2c1	14.1µM
Cc1ccc(NC(=O)C2CC(=O)N(c3ccc(OC(C)C)cc3)C2)cc1 (centres undefined)	n
CC(C)CNC(=O)c1cccc2c(-c3cccnc3)coc12	n
O=S(=O)(c1cccc(-c2nnc(SCc3ccc(Cl)cc3)o2)c1)N1CCCCC1	n
Cc1ccc2nc(-c3cccc(NC(=O)CSc4ccc(Cl)cc4)c3)oc2c1	n
O=C(Nc1ccccc1N1CCCCC1)c1ccc(-c2cc(Cl)ccc2Cl)o1	n
Cc1ccc(NC(=O)C2CCCN2S(=O)(=O)c2ccc3c(c2)n(C)c(=O)c(=O)n3C)cc1 (centres undefined)	n
O=C(C1CCCN(S(=O)(=O)c2cc(Cl)ccc2Cl)C1)N1CCCC1 (centres undefined)	14µM
O=C(COC(=O)c1ccccc1Br)NC1CCCC1	n
CN(C)CCNC(=O)c1ccc2nc([C@@H]3O[C@H](CO)[C@H](O)[C@H](O)[C@H]3O)[nH]c2c1	n
CC1Cc2ccccc2N1C(=O)COC(=O)c1c2c(nc3ccccc13)CCCCC2 (centres undefined)	14.1µM
O=C(NC(=S)NNC(=O)[C@H]1C[C@@H]1c1ccccc1)c1cccc(F)c1	13µM
COc1ccc(CNC(=O)c2sc3nc4n(c(=O)c3c2C)CCCC4)cc1	n
N#Cc1ccc(C(=O)N2CCCCC2c2cc(C(=O)NCc3ccccc3)no2)cc1 (centres undefined)	n
Clc1ccccc1-c1cnc2sc(NCc3ccc4c(c3)OCO4)nn12	5µM
COc1ccc2[nH]c3c(=O)n(CCCC(=O)NC4CCCCC4C)c(=S)[nH]c3c2c1 (centres undefined)	n
Cc1cccc(-c2cnc(C(O)c3ccc(-c4ccccc4)cc3)[nH]2)c1 (centres undefined)	n
O=C(CSc1nccn1C1CCCC1)Nc1ccccc1	n

High-throughput results deposited in PubChem BioAssay by National Center for Advancing Translational Sciences (NCATS).
